Screening data: PubChem, several laboratories
HSF-1 act – increases HSF-1 driven luciferase reporter signal; NIH3T3-HGL HSF-1 luciferase reporter, MG132, 8 h; 100% = twice DMSO control signal; activation, % at 9 µM; hit rate 1.7% among 300,000;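 active = mean replicate activation of at least 50% with a set share of replicates each reaching 50%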;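 also: 0% = median of the neutral control wells and 100% = twice that signal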
GC-B act – GC-B (human) receptor activation | P20594 | HEK293-GC-B cells, CNP EC30, cGMP TR-FRET; 0% at EC30 CNP, 100% saturating CNP | activation, % at 10 µM | hit rate 0.11% among 370,000 | AID 1920062;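 active = activation at 10 µM reaching about 35% in either raw or pattern-adjusted values, limit read from the data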
Dyrk1A ADPGlo – inhibitors of rat Dyrk1A kinase | Q63470 | ADP-Glo luminescence, NFATc1 peptide | inhibition, % at 12.5 µM | hit rate 0.43% among 310,000; in the data active = inhibition above about 50%;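 also: plate controls were vehicle with enzyme for no effect and no enzyme for full effect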
HSF1 inhib – HSF1 inhibition. activity change, negative = inhibition, % at 7.5 µM (by protocol). hit rate 0.77% among 300,000. AID 2098. NIH3T3-HGL HSE-luciferase, MG132-induced, luminescence 8 h; stronger effect = lower value;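 active = more than half of replicate wells show activity change below -50%, luminescence cut by over half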;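 also: luciferase reports HSF-1 transcriptional activity via heat shock element; 0% = median of DMSO wells and -100% = zero luminescence signal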
GC-A act – GC-A (human) enzyme activation; P16066; HEK293 GC-A cells, cGMP TR-FRET, EC30 ANP; 0% at EC30 ANP, 100% saturating ANP; activation, % at 10 µM; hit rate 0.14% among 370,000; AID 1671463; in the data active = activation above about 40%
aDG glyco up – alpha-DG glycosylation activation; Pro5-aDG cells, alpha-DG glycosylation AlphaScreen (IIH6); 0% Pro5, 100% B10-LARGE cell signal; activation, % at 10 µM; hit rate 0.22% among 360,000;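 active = activation of at least 8% versus controls, or a plate z-score of at least 8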;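 also: Pro5 are CHO cells carrying HIG-tagged alpha-DG that lacks glycosylation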
* marks the source's active call; other numbers are inactive results; ? = inconclusive; · = no result given. Rows were chosen to be rich in hits. Some 2.5% of all compounds tested hit in one or more screens of this group.

SMILES | HSF-1 act | GC-B act | Dyrk1A ADPGlo | HSF1 inhib | GC-A act | aDG glyco up
Cn1nnnc1SCC(=O)Nc1nc(-c2ccc(F)c(F)c2)cs1 | -6.9 | -0.2 | -7.4 | -1.9 | 42.0* | -0.2
CCOC(=O)/C(=C\c1cccnc1)C(=O)c1cc(C(C)=O)c(Nc2ccccc2)s1 | -93.6 | · | -11.9 | -93.2* | · | -1.2
COc1cc(CNc2ccc3[nH]c(=O)[nH]c3c2)ccc1OCc1ccc(F)cc1 | 40.8 | -19.1 | -1.5 | 20.7 | -2.0 | -0.1
C[C@@H]1O[C@@H](Oc2c(-c3cc(O)c(O)c(O)c3)oc3cc(O)cc(O)c3c2=O)[C@H](O)[C@H](O)[C@H]1O | 4.5 | -1.8 | 12.9 | 0.9 | -2.6 | 0.3
Cc1nn(-c2ccccc2)c(N)c1-c1ccccc1 | 23.1 | 0.2 | · | 9.4 | -1.2 | -0.2
Cc1ccc(C)c(NC(=O)CCc2nnc3ccc(NCc4ccco4)nn23)c1 | -73.3 | -2.7 | -1.9 | -66.5* | -3.1 | 0.1
N#CC(C#N)=C1CCCc2sccc21 | · | -0.7 | 2.6 | · | 0.2 | 0.1
CCN(CC)c1ccc(C(=O)OCC(=O)Nc2sccc2C#N)cc1 | 57.9* | -0.6 | 0.3 | 12.5 | 3.4 | 0.1
COc1cc(/C=C2/NC(=O)N(Cc3ccccc3F)C2=O)ccc1O | 107.4* | 0.3 | 4.2 | 69.2 | 9.5 | -0.1
O=C(Cn1ncc2c3ccccc3n(Cc3ccccc3)c2c1=O)NCc1ccco1 | -0.8 | 1.0 | 21.9 | -2.8 | -4.6 | 0.5
Fc1cccc(C2NN=C(c3ccccc3)S2)c1 (stereo unspecified) | 60.6* | -0.9 | 5.3 | 24.9 | 2.3 | -0.1
CCCC12CN3CC(C)(CN(C1)C3c1ccc3c(c1)OCO3)C2=O (stereo unspecified) | 66.1* | 6.7 | 4.1 | 31.4 | -3.9 | -0.1
CCOc1ccc(/C=N/NC(=O)c2ccc(Cn3cc([N+](=O)[O-])cn3)o2)cc1 | -66.8 | -1.8 | 0.8 | -55.1* | 4.0 | 0.2
O=C(N/N=C/C(Br)=C\c1ccccc1)c1cccs1 | 100.7* | -6.5 | · | 105.2 | -1.4 | 0.0
CCN(/N=C/C=C/c1ccccc1)c1cc(=O)n(C)c(=O)[nH]1 | 69.2* | -5.7 | 3.6 | 26.6 | -5.4 | 0.7
Cc1cc(C)cc(Cn2cc(CN3CC(N4CCN(CCN(C)C)CC4)CS3(=O)=O)nn2)c1 (stereo unspecified) | · | 4.6 | · | · | 1.4 | -0.2
NC(=O)NN=C1C2CCCC1C(c1ccccc1)NC2c1ccccc1 (stereo unspecified) | 3.2 | -9.4 | 9.4 | -2.1 | -9.7 | 0.1
Cc1ccc2nc(-c3ccc(SCC(=O)N4CCc5ccccc54)nc3)[nH]c2c1 | 102.4* | 4.8 | -4.7 | 84.9 | 1.9 | 0.1
O=C1CCS/C(=N\N=C\c2ccc(Cl)cc2Cl)N1 | -7.6 | -5.1 | 7.6 | -0.4 | 56.3* | 0.1
N#C/C(=C\c1ccc(OCc2ccc(F)cc2)cc1)C(=O)Nc1cccc(C(=O)O)c1 | 26.1 | -8.4 | -3.0 | 35.0 | -6.8 | 0.2
CCOC(=O)CC(NS(=O)(=O)c1ccc(OC)c(OC)c1)c1cccc([N+](=O)[O-])c1 (stereo unspecified) | 3.5 | -3.2 | -1.6 | -0.4 | 2.9 | 0.2
Cc1ccc(C(=O)n2cnnc2N)cc1 | 66.1* | 2.5 | 3.0 | 14.5 | 8.2 | -0.2
COc1ccc(NC(=O)c2cn(-c3ccccc3)nc2-c2cc3ccccc3o2)cc1 | -2.8 | -0.2 | -3.5 | -3.0 | 2.0 | 0.5
CCc1ccc(N(C(=O)c2snc(C(N)=O)c2N)C(C(=O)NCCC(C)C)c2c[nH]c3ccccc23)cc1 (stereo unspecified) | 56.7* | -13.6 | -3.4 | 13.7 | -7.3 | -0.5
C/C(N)=C(/C#N)C(=O)CSc1nnc(-c2ccccc2Br)o1 | 115.2* | -2.5 | 2.2 | 69.7 | 0.2 | 0.1
SMILES | HSF-1 act | GC-B act | Dyrk1A ADPGlo | HSF1 inhib | GC-A act | aDG glyco up
CC1CCN(c2ccc(-c3cccc(NC(=O)C(F)(F)F)c3)nn2)CC1 | -83.8 | -0.5 | 2.0 | -81.8* | 3.5 | 0.5
CC(C)[C@H](N)C(=O)OCC(CO)OCn1cnc2c(=O)[nH]c(N)nc21 (stereo partly specified) | · | 7.5 | · | · | 10.1 | ·
COc1ccc(N2CCN(C(=S)NC(=O)c3cccs3)CC2)c([N+](=O)[O-])c1 | 22.5 | -5.6 | 1.1 | 20.7 | -4.7 | 0.3
COc1ccc(-c2noc(CCN3C(=O)c4ccccc4C3=O)n2)cc1OC | 87.5* | 0.3 | -4.9 | 42.5 | 2.8 | -0.1
CCc1ccc2c(c1)C(c1ccc([N+](=O)[O-])cc1)=NNC(c1ccc(F)cc1)=N2 | 59.1* | -5.3 | -6.3 | 42.1 | -12.6 | -0.2
CCC(=O)NCCCc1nc2ccccc2n1Cc1ccccc1F | -0.2 | 2.8 | 7.2 | 2.1 | 3.8 | -0.3
CC(C)(C)N(NS(=O)(=O)c1ccc(F)cc1)c1ccccc1 | 56.6* | 2.2 | -1.4 | 3.3 | 0.8 | -0.1
c1ccc(CNc2nc(-c3cccs3)nc3ccccc23)nc1 | 4.5 | -0.5 | 17.8 | 11.3 | 5.4 | 0.0
CCOc1ccc(NC(=O)Cn2nnc(C(=O)NCc3ccco3)c2N)cc1 | 56.5* | 0.4 | 2.7 | 27.2 | -6.8 | -0.2
CCC1(c2ccccc2)NC(=O)N(CC(=O)NC2CCCC2)C1=O (stereo unspecified) | · | 3.6 | 0.6 | · | 0.5 | 0.1
COc1ccc(C(=O)O/N=C(\N)c2ccccn2)cc1 | -77.7 | -5.3 | 47.1 | -74.9* | 1.3 | 0.1
CCOc1ccc(-n2c(SCC(=O)Nc3cc(C)on3)nc3c([nH]c4ccccc43)c2=O)cc1 | -10.1 | 3.8 | 1.7 | -12.6 | 71.5* | 0.3
CCOc1cc(/C=C2/SC(=S)NC2=O)ccc1OC(=O)c1ccco1 | -9.5 | -0.4 | 22.0 | 2.0 | -1.9 | -0.1
O=C(O)c1nc(N2CCOCC2)nc(N2CCOCC2)n1 | 1.4 | -1.3 | -7.3 | -5.8 | 3.1 | -0.2
O=C(CC(=O)Nc1ccc(Cl)cc1Cl)Nc1ccc(Cl)cc1Cl | -40.0 | -1.8 | 0.7 | -27.0 | 4.0 | -0.1
CC(/C=C/c1ccco1)=N/NC(=O)c1ccccc1Cl | ? | 0.2 | 2.5 | 27.5 | -0.3 | -0.4
Nc1ccccc1C(=O)N1CCC(O)(c2ccc(Cl)cc2)CC1 | -4.9 | -2.4 | -0.1 | 10.5 | 2.5 | 0.0
O=[N+]([O-])c1nn(-c2ccc(Cl)cc2)n(O)c1=NCc1ccccc1Cl | -4.2 | -7.8 | -0.5 | -13.6 | 42.6* | 0.1
CC(C)NC(=O)c1cc(C2CCCCN2C(=O)c2ccc(C(C)C)cc2)on1 (stereo unspecified) | · | 4.2 | · | · | 0.6 | -0.1
O=C(O)/C=C/C(=O)Nc1ccc(Oc2ccccc2)cc1 | -59.0 | 3.6 | · | -54.1* | 3.1 | 0.1
CCNS(=O)(=O)c1ccc(NC(=O)c2cccnc2)cc1 | 0.4 | -3.1 | -0.1 | -5.3 | 0.4 | 16.8*
Cc1cc(=O)[nH]c(N/N=C/c2ccc(O)c(O)c2)n1 | 61.5* | -1.4 | 4.6 | 17.2 | -5.4 | -0.1
CCOC(=O)/C(=C\c1ccccc1)C(=O)c1cc(C(C)=O)c(Nc2ccccc2)s1 | 1.4 | -11.3 | · | -4.8 | -17.6 | -0.5
